High-throughput results deposited in PubChem by several laboratories.
Only some compounds are listed: those with a hit (about 7.2% of all), similar ones and a draw of the others.
AHR act: AHR activators, primary screen, cell-based, luminescence, luciferase reporter, human | AHR-responsive luciferase reporter cells | hit rate 2.5% among 320,000 | AID 2796, 2010 | activation, % at 5 µM; in the data active = activation above about 47%
Target sequence (P35869 whole entry, looked up): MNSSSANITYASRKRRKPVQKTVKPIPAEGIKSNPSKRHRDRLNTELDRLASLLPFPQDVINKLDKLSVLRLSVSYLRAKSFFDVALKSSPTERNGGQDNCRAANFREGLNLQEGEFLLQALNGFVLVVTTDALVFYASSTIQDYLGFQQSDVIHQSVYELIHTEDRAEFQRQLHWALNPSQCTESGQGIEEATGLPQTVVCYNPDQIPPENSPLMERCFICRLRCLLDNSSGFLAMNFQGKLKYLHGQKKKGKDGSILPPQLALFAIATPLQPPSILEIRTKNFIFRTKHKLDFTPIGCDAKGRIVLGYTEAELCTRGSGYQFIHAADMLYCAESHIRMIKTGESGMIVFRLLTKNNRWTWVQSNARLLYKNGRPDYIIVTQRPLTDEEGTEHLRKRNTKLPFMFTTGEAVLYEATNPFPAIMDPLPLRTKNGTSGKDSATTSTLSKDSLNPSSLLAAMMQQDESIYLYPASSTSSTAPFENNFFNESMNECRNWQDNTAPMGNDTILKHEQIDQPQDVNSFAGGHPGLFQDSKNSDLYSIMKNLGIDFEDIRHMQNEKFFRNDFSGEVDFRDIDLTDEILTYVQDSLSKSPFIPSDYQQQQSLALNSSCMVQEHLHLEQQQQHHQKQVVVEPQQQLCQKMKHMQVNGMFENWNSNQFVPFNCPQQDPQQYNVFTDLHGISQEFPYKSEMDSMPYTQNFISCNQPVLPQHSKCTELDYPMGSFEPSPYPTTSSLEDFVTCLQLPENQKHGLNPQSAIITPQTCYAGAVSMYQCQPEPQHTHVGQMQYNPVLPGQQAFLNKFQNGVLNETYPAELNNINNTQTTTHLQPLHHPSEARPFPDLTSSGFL
ALR H2O2 inh: inhibitors of human ALR sulfhydryl oxidase, primary screen, biochemical, H2O2 detection, HRP-luminol luminescence, single point. FAD-linked sulfhydryl oxidase ALR (Homo sapiens), P55789. purified ALR, DTT oxidation. inhibition, % (concentration not given with the values). hit rate 3.8% among 290,000;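 active = mean replicate inhibition above about 79%, with every replicate also reaching it, limit read from the data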
Efflux pump inh: inhibitors of Candida efflux pumps in yeast, primary screen, S. cerevisiae, Nile Red, multiplex; inhibition, % at 10 µM; S. cerevisiae Candida pump triplex; hit rate 0.44% among 330,000;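 active = plate passing quality check with inhibition over a set limit, or well fluorescence over plate mean plus 4 SD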;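 note: Nile Red retained in pooled yeast measured as flow cytometry median fluorescence; higher means more Nile Red kept so more efflux inhibition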
SUMO Mot1 rescue: yeast Mot1-301 growth rescue at high temperature, primary screen, SUMOylation pathway inhibitor project, S. cerevisiae, ATP luminescence, 38.5C | S. cerevisiae Mot1-301 growth rescue; percent above DMSO median, 100 means doubled | growth rescue, % at 18.8 µM | hit rate 1% among 320,000 | AID 2716, 2010;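 active = every valid replicate shows activation above 250% relative to neutral control wells; inactive = the rest, any valid replicate at or below 250%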
VLA-4 inh: inhibition in human VLA-4 binding assay, primary screen, VLA-4 allosteric modulator project, MLPCN library, flow cytometry, VLA-4 expressing cells; Integrin alpha-4 (Homo sapiens), P13612; hit rate 0.2% among 330,000; inhibition, % (about 7 µM as worked out from the volumes in the protocol); ligand binding flow cytometry; AID 2557, 2010; in the data active = inhibition above about 50%
Bfl-1 A1 inh: caspase 3/7 activation in MEF A1-2A-BIM cells, primary screen, A1 inhibitor project, cell-based, luminescence, HTS | caspase activation, % (concentration not given with the values) | AID 2462, 2010 | hit rate 0.066% among 330,000 | Caspase-Glo 3/7 luminescence, 3 h; percent of clofoctol response, vehicle zero;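 active = over half of replicate activation scores above 10%, or exactly half above 10 with the replicate mean above 10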
Yeast Mot1 SUMO: growth restoration of Mot1-301 yeast on galactose, dose response, SUMO pathway inhibitor project, whole organism, S. cerevisiae, ATP luminescence, cherry-picked samples. shares compounds with SUMO Mot1 rescue. S. cerevisiae Mot1-301 galactose growth, 24 h; -100 = growth of slx-deleted rescue strain. growth activity, percent, % at 42 µM. 2,300 tested, under 10 active;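 active = Signal drops as the depositor expects, and the fitted half-maximal dose is no more than ten times the top valid tested dose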;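 note: more negative values mean stronger growth rescue toward the control strain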
Large screens that a line does not name were inactive (follow-up assays come after a bar, where shown).

NC1=NC2(CCCC2)n2c(nc3ccccc32)N1	none
Cc1[nH]nc2c1C(c1cccs1)C1=C(CC(C)(C)CC1=O)N2 (stereo not given)	SUMO Mot1 rescue 661.8 | Yeast Mot1 SUMO inactive
COc1ccc(C2C3=C(CC(C)(C)CC3=O)Nc3n[nH]c(C)c32)cc1 (stereo not given)	SUMO Mot1 rescue 365.2 | Yeast Mot1 SUMO inactive
COCc1ccc(CN2CCC(n3nccc3NC(=O)C(OC)c3ccccc3)CC2)o1 (stereo not given)	none
COC(=O)c1c(N)sc(C(=O)N2CCOCC2)c1C	none
O=C(c1cc2ccccc2oc1=O)N(c1ccc(Cl)cc1)C1C=CS(=O)(=O)C1 (stereo not given)	none
Cc1ccc(C(=O)NNc2ncnc3c2cnn3C)cc1	SUMO Mot1 rescue active | Yeast Mot1 SUMO inactive
COc1cccc(/C=C2/C(=O)NN(c3ccc(Br)cc3)C2=O)c1O	SUMO Mot1 rescue 527.7 (no result: AHR act) | Yeast Mot1 SUMO inactive
CC(C)(C)NC(=S)NCc1cccnc1	SUMO Mot1 rescue 978 | Yeast Mot1 SUMO inactive
Cc1ccc(/C=C(\NC(=O)c2ccc(C)cc2)c2nc(=S)[nH][nH]2)cc1	none
CCCCNS(=O)(=O)c1ccc2c(c1)oc(=O)n2CC(=O)OCC	SUMO Mot1 rescue 540.3 | Yeast Mot1 SUMO inactive
O=C1NC(=O)/C(=C/c2ccco2)N1	Bfl-1 A1 inh inconclusive
O=C(COC(=O)c1c(F)cccc1F)c1ccc[nH]1	SUMO Mot1 rescue 595.9 (no result: ALR H2O2 inh) | Yeast Mot1 SUMO inactive
COc1cccc(C2/C(=C(/O)c3ccccc3)C(=O)C(=O)N2Cc2ccco2)c1 (stereo not given)	SUMO Mot1 rescue 496.8 | Yeast Mot1 SUMO inactive
O=C(N/N=C/c1ccc(Cl)s1)c1ccccc1[N+](=O)[O-]	SUMO Mot1 rescue 805.0 | Yeast Mot1 SUMO inactive
COc1ccc(NC2CCCN(C(=O)c3csc(C)n3)C2)cc1 (stereo not given)	ALR H2O2 inh 99.3, SUMO Mot1 rescue 774.4 | Yeast Mot1 SUMO inactive
Cc1ccc(-c2noc(COc3ccccc3C)n2)cc1	none (no result: SUMO Mot1 rescue)
CCn1c(SCc2ccc(F)cc2)nc2c(c1=O)SCC2	none
OC(COCc1cccs1)CN1CCCCCC1 (stereo not given)	SUMO Mot1 rescue active | Yeast Mot1 SUMO inactive
COc1ccccc1-c1noc(-c2cc(OC)c(OC)c(OC)c2)n1	none (no result: ALR H2O2 inh)
CS(=O)(=O)N(CCc1ccccc1)CC(=O)NCc1cccnc1	SUMO Mot1 rescue 854 | Yeast Mot1 SUMO inactive
Nc1ccnc(=O)[nH]1	SUMO Mot1 rescue 654 | Yeast Mot1 SUMO inactive
Cc1cccc(-c2nc(CS(=O)CC(=O)NCCc3ccccc3)c(C)o2)c1 (stereo not given)	none
COC(=O)c1cc2c(s1)-c1ccc(OC)cc1CC2	SUMO Mot1 rescue 477 | Yeast Mot1 SUMO inactive
CN(C)CCNC(=O)c1onc(CSc2ccc(F)c(F)c2)c1C(=O)NCCN(C)C	SUMO Mot1 rescue 578 | Yeast Mot1 SUMO inactive
C=CCOc1ccccc1CN1CCCC(CCC(=O)N(C)CCc2ccccn2)C1 (stereo not given)	SUMO Mot1 rescue 681.8 | Yeast Mot1 SUMO inactive
O=C(/C=C/c1cccc([N+](=O)[O-])c1)NCCSCc1ccc(Cl)cc1Cl	SUMO Mot1 rescue 368 | Yeast Mot1 SUMO inactive
COc1cc(O)oc1C=Nc1ccc(C(=O)O)cc1	SUMO Mot1 rescue 577.4 | Yeast Mot1 SUMO inactive
COc1ccccc1CC(=O)NCCN1CCCCC1	none
Cc1ccccc1NC(=O)N1CCN(S(=O)(=O)c2ccccc2)CC1	none
CCOc1cc(-c2ccccc2)nc(N)n1	SUMO Mot1 rescue 459.7 | Yeast Mot1 SUMO inactive
Cn1ncc(Cl)c1C(=O)NCC1CCCO1 (stereo not given)	none
Cc1ccc(C)c(-n2nnnc2SCC(=O)Nc2c(C)n(C)n(-c3ccccc3)c2=O)c1	SUMO Mot1 rescue 376.7 | Yeast Mot1 SUMO inactive
